Assay outcomes deposited in PubChem BioAssay by several laboratories.
The list is not random: actives were taken first. Their share in the collection is about 4.9%.
PP1 inh: counter-screen for PP5 inhibitors: inhibitors of human PP1-alpha; inhibition, % at 6.7 µM; 320,000 compounds, 0.9% hits; P62136; purified PP1alpha, OMFP fluorescence;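 active means inhibition above the mean inhibition of all tested compounds plus 3 SD, computed separately for each screening campaign, cut at about 15% in these data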
Calb FLC: affects C. albicans growth with fluconazole. growth inhibition, % (test concentration not listed). C. albicans CaCi-2 (fluconazole-resistant clinical isolate) + fluconazole, Alamar Blue growth, 48 h. AID 1979. 300,000 compounds, 0.57% hits;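 active means growth inhibition above about 58% in most replicates, limit read from the data, passing the limit was not always enough; inconclusive means exactly half the replicates above a set limit; inactive means most replicates below a set limit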;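 further: all wells also contain fluconazole at 8 µg/ml as a sub-toxic cotreatment; 0% = median of DMSO wells and 100% = median of geldanamycin control wells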
PP5 primary: inhibitors of human protein phosphatase 5 (PP5). P53041. purified PP5c, OMFP substrate fluorescence. AID 1987. inhibition, % at 6.7 µM. 320,000 compounds, 0.18% hits;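 active means inhibition above the campaign's mean inhibition across all tested compounds plus 3 SD, cut at about 9.5% in these data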;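 further: 0% = DMSO only and 100% = 100 µM cantharidin control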
Target sequence (P53041 whole entry, looked up): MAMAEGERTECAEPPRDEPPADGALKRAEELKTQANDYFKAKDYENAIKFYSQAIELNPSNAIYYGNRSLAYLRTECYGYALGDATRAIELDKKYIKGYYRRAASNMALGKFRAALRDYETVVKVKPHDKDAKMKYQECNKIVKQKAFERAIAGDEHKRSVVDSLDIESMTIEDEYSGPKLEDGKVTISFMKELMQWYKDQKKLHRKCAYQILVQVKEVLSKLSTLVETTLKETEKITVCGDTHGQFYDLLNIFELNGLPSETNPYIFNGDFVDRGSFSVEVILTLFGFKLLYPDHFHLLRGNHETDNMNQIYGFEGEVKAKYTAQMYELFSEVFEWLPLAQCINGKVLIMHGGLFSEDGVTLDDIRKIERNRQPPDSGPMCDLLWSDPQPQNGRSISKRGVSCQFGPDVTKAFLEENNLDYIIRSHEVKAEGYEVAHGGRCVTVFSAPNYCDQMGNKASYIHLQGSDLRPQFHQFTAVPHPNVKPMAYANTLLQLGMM
CSC inhib: blocks cancer stem cells. inhibition, % at 7.5 µM. 300,000 compounds, 1.1% hits. AID 2717. cancer stem cell-like cells viability, luminescence; in the data active means inhibition above about 75%; inconclusive means no clear call, values can overlap the other calls; tested in HMLE shEcad cells
Beta cell apopt: blocks beta cell apoptosis. INS-1E cytokine-induced death, ATP luminescence, 48 h; percent of positive-control rescue, neutral wells zero. protection from apoptosis, % (test concentration not listed). 300,000 compounds, 0.8% hits;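 active means Every replicate reaches about 75%, or at least half do and their mean reaches it too, limit read from the data; inconclusive means At least half of replicates reach the limit but their mean does not; inactive means Under half of replicates reach the limit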;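 further: 0% = cytokine-treated negative control wells and 100% = positive control rescue; higher means more ATP so stronger rescue from cytokine killing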
Mdm2 MdmX PPI: disrupts the human Mdm2-MdmX interaction; SaOS-2 split-luciferase Mdm2/MdmX complementation, luminescence; inhibition, % at 8 µM; AID 485346; 330,000 compounds, 3% hits;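 active means inhibition of at least 50% at 8 µM in the primary screen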
Mdm2 MdmX conf: human Mdm2/MdmX binding inhibition, confirmed. shares compounds with Mdm2 MdmX PPI. luminescent assay. inhibition, % at 8 µM. 10,000 compounds, 55% hits; in the data active means inhibition above about 40%
FLuc counter: full-length luciferase inhibition in Mdm2/MdmX counter-screen. shares compounds with Mdm2 MdmX PPI. inhibition, % at 8 µM. AID 504607. 6,200 compounds, 77% hits. SaOS-2 full-length luciferase counterscreen, luminescence;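 active means mean inhibition at 8 µM reaching about 37%, which flags the compound as non-specific, limit read from the data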;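 further: p53-null SaOS-2 cells with luciferase driven by a doxycycline-inducible promoter; compound on cells about two nights before reading with doxycycline added after day one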
An asterisk follows results filed as active.

How did CCOc1cc(/C=C(/C#N)C(=O)Nc2ccc(O)cc2)cc(Br)c1O do in these assays?
PP1 inh: 0; Calb FLC: 5; PP5 primary: 3; CSC inhib: 47; Beta cell apopt: 27; Mdm2 MdmX PPI: 70*; Mdm2 MdmX conf: 63*; FLuc counter: 86*

How did COc1ccc2nc(C)cc(N/N=C/c3ccc(F)cc3)c2c1 do in these assays?
PP1 inh: 6; Calb FLC: -16; PP5 primary: 3; CSC inhib: 106*; Beta cell apopt: 107*; Mdm2 MdmX PPI: 100*; Mdm2 MdmX conf: 100*; FLuc counter: 51*

How did CCCNC(=O)c1ccc2c(=O)c(O)c(-c3cccc(Br)c3)[nH]c2c1 do in these assays?
PP1 inh: 0; Calb FLC: 114*; PP5 primary: 5; CSC inhib: 125*; Beta cell apopt: 98*; Mdm2 MdmX PPI: 53*; Mdm2 MdmX conf: 70*; FLuc counter: 31

Results for Cc1ccc(NC(=O)c2ccccc2NS(=O)(=O)c2ccc(Cl)s2)cc1 ?
PP1 inh: 2; Calb FLC: 78*; PP5 primary: 4; CSC inhib: 51; Beta cell apopt: 77*; Mdm2 MdmX PPI: 90*; Mdm2 MdmX conf: 81*; FLuc counter: 29

How did O=C(Nc1nnc(SCc2ccc(F)cc2)s1)c1ccccn1 do in these assays?
Calb FLC: 103*; Mdm2 MdmX PPI: 82*; Mdm2 MdmX conf: 69*; FLuc counter: 41*

Results for Cc1ccc(CNC(=O)Cc2csc(Nc3nc(=S)[nH]c4ccccc34)n2)cc1 ?
PP1 inh: 3; Calb FLC: 35; PP5 primary: 3; CSC inhib: -8; Beta cell apopt: 0; Mdm2 MdmX PPI: 57*; Mdm2 MdmX conf: 42*; FLuc counter: 102*

What do the screens show for `CC(C)(C)n1nnnc1C(c1ccc(C(F)(F)F)cc1)N(Cc1ccc(F)cc1)Cc1ccco1` (stereo not drawn)?
PP1 inh: 0; Calb FLC: 4; PP5 primary: 3; CSC inhib: -9; Beta cell apopt: 107*; Mdm2 MdmX PPI: 90*; Mdm2 MdmX conf: 27

What do the screens show for `CCN(CC(=O)NCc1ccc(Cl)cc1)C(=O)CN1C(=O)NC(C)(c2ccccc2)C1=O` (stereo not drawn)?
PP1 inh: 0; Calb FLC: 0; PP5 primary: 2; CSC inhib: -4; Mdm2 MdmX PPI: -8

How did C/C=C(\C)C(=O)OC1CC(C)(C)C[C@H]2C3=CC[C@@H]4[C@@]5(C)CCC(O[C@@H]6O[C@@H](C(=O)O)[C@@H](O)C(O[C@@H]7OC[C@H](O)[C@@H](O)[C@@H]7O[C@@H]7OC(CO)C(O)[C@@H](O)[C@@H]7O)C6O[C@@H]6OC(CO)C(O)C(O)C6O)[C@@](C)(CO)[C@@H]5CC[C@]4(C)[C@]3(C)CC(O)[C@@]12CO (stereo partly drawn) do in these assays?
Beta cell apopt: -1; Mdm2 MdmX PPI: 55*; Mdm2 MdmX conf: 32; FLuc counter: 48*

What do the screens show for `CCN1CCN(C(=O)Cn2ncc3c([nH]c4ccc(C)cc43)c2=O)CC1`?
PP1 inh: 1; Calb FLC: -15; PP5 primary: 0; CSC inhib: -17; Beta cell apopt: -4; Mdm2 MdmX PPI: -15

Results for CCN1C(=O)N[C@@H](CCc2ccccc2)[C@H](C(=O)OC)[C@H]1C ?
PP1 inh: 0; Calb FLC: -15; PP5 primary: 1; CSC inhib: 5; Beta cell apopt: 2; Mdm2 MdmX PPI: -1

What do the screens show for `Oc1ccc(C[C@@H]2CNCCN2CCCCC2CCCCC2)cc1`?
PP1 inh: 5; Calb FLC: -2; PP5 primary: 2; CSC inhib: 45; Beta cell apopt: 2; Mdm2 MdmX PPI: 57*; Mdm2 MdmX conf: 16

Results for CN1CCc2c(sc3nc(SCC(N)=O)n(-c4ccccc4)c(=O)c23)C1 ?
PP1 inh: 7; Calb FLC: -4; PP5 primary: 0; CSC inhib: 9; Beta cell apopt: -2; Mdm2 MdmX PPI: 9

What do the screens show for `CCC(=O)OC1(C)C(=O)C2=COC(c3ccc(OC)cc3)=CC2=C(Br)C1=O` (stereo not drawn)?
PP1 inh: -4; Calb FLC: 11; PP5 primary: 4; CSC inhib: -1; Beta cell apopt: -1; Mdm2 MdmX PPI: -7

What do the screens show for `COc1ccc(-c2nc(CN3CCC(C(=O)NC4CCN(Cc5ccccc5)CC4)CC3)c(C)o2)cc1OC`?
PP1 inh: -3; Calb FLC: -28; PP5 primary: -2; CSC inhib: -12; Beta cell apopt: 10; Mdm2 MdmX PPI: 80*; Mdm2 MdmX conf: 49*; FLuc counter: 55*

How did O=C(N/N=C/c1cccc2ccccc12)c1n[nH]c2c1CCCC2 do in these assays?
PP1 inh: -8; Calb FLC: 0; PP5 primary: 0; CSC inhib: -1; Beta cell apopt: 3; Mdm2 MdmX PPI: 66*; Mdm2 MdmX conf: 65*; FLuc counter: 85*

How did COc1ccc(NC(=O)CCCCCn2nnc3ccccc3c2=O)cc1OC do in these assays?
PP1 inh: -5; Calb FLC: 44; PP5 primary: 2; CSC inhib: -5; Beta cell apopt: -3; Mdm2 MdmX PPI: 5

What do the screens show for `C#CCn1c(S(=O)(=O)Cc2ccc(F)cc2)nc(-c2ccccc2)c1-c1ccccc1`?
PP1 inh: 7; Calb FLC: 34; PP5 primary: 5; CSC inhib: 54; Beta cell apopt: 20; Mdm2 MdmX PPI: 97*; Mdm2 MdmX conf: 91*; FLuc counter: 52*

Results for COc1ccc(NC(=O)Cn2nnc(C(=O)NCc3cccs3)c2N)cc1Cl ?
PP1 inh: 4; Calb FLC: 1; PP5 primary: 0; CSC inhib: 3; Mdm2 MdmX PPI: 42

Results for CCn1ccc(-c2ccccc2)c(C#N)c1=O ?
PP1 inh: -4; Calb FLC: 9; PP5 primary: -2; CSC inhib: 5; Beta cell apopt: -4; Mdm2 MdmX PPI: 0

Results for Cc1cc(C(=O)N/N=C\c2cc(C(C)(C)C)ccc2O)n[nH]1 ?
PP1 inh: 2; Calb FLC: 3; PP5 primary: 2; CSC inhib: -8; Beta cell apopt: -4; Mdm2 MdmX PPI: 65*; Mdm2 MdmX conf: 60*; FLuc counter: 41*

How did COc1ccc(C(=O)C(CCCCC(CN(C)C)C(=O)c2ccc(OC)cc2)CN(C)C)cc1 (stereo not drawn) do in these assays?
PP1 inh: 0; Calb FLC: inconclusive; PP5 primary: 3; CSC inhib: 1; Beta cell apopt: 1; Mdm2 MdmX PPI: 86*; Mdm2 MdmX conf: 59*; FLuc counter: 31

Results for CC1CCN(Cc2nnnn2CCCC(=O)N(C)C2CCOC2)CC1 (stereo not drawn) ?
PP1 inh: 0; Calb FLC: 2; PP5 primary: 3; CSC inhib: -11; Beta cell apopt: -3; Mdm2 MdmX PPI: 28

What do the screens show for `Cc1ccc2[nH]c3c(=O)n(CC(=O)NCCCN4CCN(c5ccc(F)cc5)CC4)ncc3c2c1`?
PP1 inh: -3; Calb FLC: 7; PP5 primary: 1; CSC inhib: -16; Beta cell apopt: -1; Mdm2 MdmX PPI: 69*; Mdm2 MdmX conf: 36
